Only a selection was taken, and hits are over-represented in it overall.
EphB4 antag: blocks human EphB4 binding to ephrin-B2; EphB4 LBD / TNYL-RAW-Alexa532 peptide, fluorescence polarization; P54760; inhibition, % at 7 µM; AID 720; hit rate 0.15% among 97,000;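 active = inhibition above the screen-wide mean inhibition plus 3 SD, cut at about 15% in these data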;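 also: 0% = DMSO wells and 100% = excess unlabeled TNYL-RAW peptide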
D1 allo mod: D1 dopamine receptor (human) allosteric modulation. B-score at 10 µM. hit rate 5.9% among 58,000. HEK293 D1, CRE-luciferase, dopamine EC30 potentiation; actives deviate in either direction. P21728;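 active = luminescence count or its row- and column-corrected plate score outside the 99.7% band of the plate's sample wells, on either side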
Target sequence (P21728 whole entry, looked up): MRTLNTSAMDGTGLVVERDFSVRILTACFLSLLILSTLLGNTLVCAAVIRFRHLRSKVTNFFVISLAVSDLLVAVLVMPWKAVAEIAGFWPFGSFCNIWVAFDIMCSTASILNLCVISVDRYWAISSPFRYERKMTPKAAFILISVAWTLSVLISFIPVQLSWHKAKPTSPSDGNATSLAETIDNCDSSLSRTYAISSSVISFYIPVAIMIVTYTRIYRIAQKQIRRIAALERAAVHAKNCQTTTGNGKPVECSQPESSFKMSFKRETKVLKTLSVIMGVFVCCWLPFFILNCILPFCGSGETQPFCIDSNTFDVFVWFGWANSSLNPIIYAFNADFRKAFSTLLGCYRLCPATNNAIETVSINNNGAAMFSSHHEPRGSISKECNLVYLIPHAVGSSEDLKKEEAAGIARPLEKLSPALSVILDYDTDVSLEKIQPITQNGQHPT
DAT uptake mod: human DAT dopamine uptake with cocaine, either direction; LLC-PK1 hDAT cells, [14C]-dopamine uptake with cocaine IC80; actives deviate in either direction; B-score at 10 µM; hit rate 1.3% among 110,000; Q01959;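 active = Z score or B-score, a plate-position-corrected score, falls beyond the plate's 99.7% confidence bounds, in either direction; inactive = both scores lie inside the 99.7% bounds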;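 also: scored against the spread of the other compound wells on the same plate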
D1 mod confirm: confirmation of human D1 dopamine receptor allosteric modulators. shares compounds with D1 allo mod. HEK293 D1 CRE-luciferase, dopamine EC30 potentiation; active compounds read high. hit rate 88% among 2,200. luminescence at 10 µM;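 active = luminescence in either of two replicates above the same-plate mean plus 3 SD of the low-dose dopamine control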
D1 ag no DA: activates D1 CRE-luciferase signal without dopamine present; luminescence at 10 µM; HEK293 D1 CRE-luciferase, luminescence, no dopamine; active compounds read high; hit rate 0.8% among 1,900; shares compounds with D1 allo mod; in the data active = luminescence above about 3900
Isoprot counter: isoproterenol response counter-screen activity for D1 modulators. shares compounds with D1 allo mod. HEK293 D1 CRE-luciferase, isoproterenol EC30 counter-screen. calls only at 10 µM. hit rate 63% among 2,200;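 active = luminescence in either replicate above plate mean of wells with a partly effective reference agonist dose plus 3 SD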;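 also: isoproterenol raises cAMP through native beta-adrenoceptor Gs so signal bypasses D1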
* = called active by the depositor; i = inactive; · = no result given; + = active, no number.

SMILES | EphB4 antag | D1 allo mod | DAT uptake mod | D1 mod confirm | D1 ag no DA | Isoprot counter
CCCCn1c(SCC(=O)Nc2cc(C)on2)nc2c1c(=O)n(C)c(=O)n2C | -8 | 0.15 | -0.76 | · | · | ·
COc1ccc(Nc2nc(N)nc(C(F)(F)F)n2)c(OC)c1 | 2 | 4.2* | -0.17 | 11048* | 1732 | +
Cc1c(C(=O)NCCc2ccccc2)oc2ccc(S(=O)(=O)N3CCC4(CC3)OCCO4)cc12 | 11 | · | 0.56 | · | · | ·
c1ccc2c(N3CCCC3)nc(-c3ccncc3)nc2c1 | 5 | 9.2* | 1.1 | 18800* | 1668 | +
Cc1cc(OC(C)C(=O)N/N=C/CC(C)c2ccccc2)ccc1Cl (stereo unspecified) | 0 | · | 0.0035 | · | · | ·
CC(C)Sc1nc2c(cnn2-c2ccccc2)c(=O)[nH]1 | · | 15* | -1.7 | 15608* | 1888 | +
CCOC(=O)C1CCN(S(=O)(=O)c2cc(Br)cc3c2N(C(C)=O)C(C)C3)CC1 (stereo unspecified) | · | 4.6* | 0.52 | 8392* | 1388 | +
CCCSc1nc2c(c(=O)n1CC)SC(C)C2 (stereo unspecified) | -2 | 4.7* | · | 10748* | 1604 | +
Cc1ccccc1N/C=C/C(=C(C#N)C#N)N(C)C | 2 | · | 1.1 | · | · | ·
O=S(=O)(c1ccccc1)c1nc(-c2ccccc2)oc1NCc1cccnc1 | 7 | 2 | -0.17 | · | · | ·
CCC(C)Sc1nc2c(c(=O)[nH]c(=O)n2C)n1Cc1ccc(Cl)cc1 (stereo unspecified) | · | 0.03 | 0.26 | · | · | ·
CC1(C)[C@@H](O)CC[C@]2(C)C3C(O)C=C4[C@H]5C[C@@](C)(CO)CC[C@]5(C)CC[C@]4(C)[C@]3(C)CC[C@@H]12 (stereo partly specified) | · | · | 0.45 | · | · | ·
O=S(=O)(c1ccccc1C(F)(F)F)N1CCOCC1 | -2 | 4.9* | -0.0052 | 4520 | 1508 | i
COc1ccccc1-c1nnc2sc(-c3cnccn3)nn12 | -3 | -0.67 | 0.33 | · | · | ·
CC(C)OC(=O)c1c2nc3ccccc3nc2n2c1[nH]c(=O)c1ccccc12 | 0 | 0.11 | -0.56 | · | · | ·
COc1ccccc1CN1[C@@H](CC(=O)O)c2cc(F)ccc2S1(=O)=O | · | · | -0.81 | · | · | ·
COc1cccc(C2C3(C#N)C(N)=NC(OC)(OC)C23C#N)c1 (stereo unspecified) | 2 | · | -0.76 | · | · | ·
O=C(Cc1ccc(Cl)cc1)Nc1nc2ccccc2[nH]1 | 4 | · | -0.18 | · | · | ·
COc1ccc(Oc2c(C)oc3c(CN(C)C)c(O)ccc3c2=O)cc1 | -1 | · | -0.021 | · | · | ·
Cc1cc(C(=O)OCn2nnc3ccccc3c2=O)c(C)n1-c1ccccc1 | -9 | 0.94 | -0.29 | · | · | ·
O=C(CSc1nc(Nc2ccccc2)nc(N2CCOCC2)n1)N1CCCC1 | 1 | 5.6* | 0.64 | 9432* | 1476 | +
O=C(NC(NC(=S)Nc1ccc(Cl)cc1Cl)C(Cl)(Cl)Cl)c1cccc([N+](=O)[O-])c1 (stereo unspecified) | -3 | · | -1.2 | · | · | ·
O=c1/c(=C\c2cccnc2)sc2nc3ccccc3n12 | -5 | 0.001 | -0.47 | · | · | ·
C=CCOC(=O)C1=C[C@H](C2CCCCC2)[C@@H](CCCO)[C@H](OCC)O1 | · | · | 0.16 | · | · | ·
COc1ccc(NC(=S)NCc2ccco2)c(OC)c1 | 5 | · | -0.61 | · | · | ·
SMILES | EphB4 antag | D1 allo mod | DAT uptake mod | D1 mod confirm | D1 ag no DA | Isoprot counter
CCOC(=O)Cc1csc(NC(=O)CCCCCN2C(=O)c3ccccc3C2=O)n1 | 5 | · | -0.48 | · | · | ·
CCOC(=O)c1c(C)oc2cc(Br)c(O)c(Br)c12 | · | 7.9* | 0.36 | 9840* | 1808 | i
Clc1ccccc1COc1ccccc1-c1nnco1 | -1 | -1.3 | 0.96 | · | · | ·
CCC1(C)Cc2ccccc2-c2nc(NCCCO)n(-c3ccccc3)c(=O)c21 (stereo unspecified) | -1 | · | -0.0093 | · | · | ·
O=C(CCNS(=O)(=O)c1cccs1)N1CCc2ccccc2C1 | 7 | 3.4* | 0.4 | 4796 | · | +
CCCCCSc1nc2c(cnn2-c2ccccc2)c(=O)[nH]1 | -3 | 2.9* | -0.48 | 13144* | 1508 | i
Cn1nnnc1SCC(=O)Nc1nc(-c2ccccc2)c(-c2ccccc2)o1 | -8 | 3.7* | 0.27 | 9488* | 1600 | i
COC(=O)C1CSc2[nH]c(=O)sc2C1c1ccc(O)c(OC)c1 (stereo unspecified) | 5 | · | 2.3 | · | · | ·
COC(=O)C1N[C@@H]([C@@H](NC(=O)COc2ccccc2)C(=O)NCc2ccc(OC)cc2)SC1(C)C (stereo partly specified) | · | · | 0.56 | · | · | ·
Nc1nc(CN2CCN(c3ccccc3)CC2)nc(N2CCCc3ccccc32)n1 | 10 | 4* | 0.09 | 8864* | 1484 | i
O=C(NCC1CCCO1)c1onc(CSc2ccc(F)c(F)c2)c1C(=O)O (stereo unspecified) | 1 | · | -0.75 | · | · | ·
CCOC(=O)c1ccc(N2C(=O)c3n[nH]c(C)c3C2c2ccc(OC)cc2)cc1 (stereo unspecified) | -3 | 0.35 | 1.3 | · | · | ·
CC(C)C(=O)NCCc1nc(-c2ccc(Cl)cc2)no1 | · | · | 0.002 | · | · | ·
CCOc1ccc(-c2nnc(-c3cccnc3)o2)cc1OCC | -4 | 8.1* | 0.74 | 20776* | 1752 | +
O=C(CN1CCN(c2ccccc2)CC1)Nc1ccc(Oc2ccccc2)cc1 | -7 | · | 0.0028 | · | · | ·
O=C(c1cc2n(n1)C(C(F)(F)F)CC(c1ccco1)N2)N1CCc2ccccc2C1 (stereo unspecified) | 0 | -0.23 | 0.89 | · | · | ·
CNc1oc(-c2cccs2)nc1C#N | 8 | · | · | · | · | ·
COc1[nH]c2ccc(F)cc2c1C(=O)OCC1CCN(CCNS(C)(=O)=O)CC1 | · | · | -0.057 | · | · | ·
CCOC(=O)c1c(NC(=O)CSc2nnnn2CC)sc(C)c1C | -10 | 3.9* | 0.022 | 13084* | 1736 | +
CCN(CC(=O)Nc1ccc([N+](=O)[O-])cc1OC)c1ccccc1 | 2 | · | -0.49 | · | · | ·
Cc1ccc(Cn2nc(C)c(NC(=O)C3(C)CC3(Br)Br)c2C)cc1 (stereo unspecified) | -2 | · | 0.56 | · | · | ·
CCC1(CC)Cc2ccccc2-c2nc(CN3CCOCC3)[nH]c(=O)c21 | -5 | 18* | 0.18 | 22860* | 1804 | +
CCn1c(CNc2ccc(C)cc2)nnc1SCC(N)=O | 8 | · | -0.44 | · | · | ·
O=C(Nc1ccccc1F)c1cc2nc(C(F)F)cc(C(F)F)n2n1 | -5 | · | -0.67 | · | · | ·
CC(c1ccccc1)C1C(C#N)=C(N)OC2=C1C(=O)CC(C)(C)C2 (stereo unspecified) | 4 | 0.63 | 2.8* | · | · | ·
SMILES | EphB4 antag | D1 allo mod | DAT uptake mod | D1 mod confirm | D1 ag no DA | Isoprot counter
COc1ccc(C(=O)Nn2c(C)ccc2C)cc1OC | 0 | 9.6* | 0.02 | 11780* | 1660 | +
O=C(CSc1ncc(-c2ccccc2)n1C1CCCC1)N1CCc2ccccc21 | 1 | · | 0.14 | · | · | ·
CCOC(=O)c1c(C)[nH]c(C(=O)COC(=O)CSC)c1C | 6 | · | 0.85 | · | · | ·
CCOC(=O)c1sc(NC(=O)CSc2nncs2)c(C(=O)OCC)c1C | -5 | 4* | -0.6 | 6908* | 1576 | i
Nc1nc(Cl)nc2c1ncn2[C@H]1C[C@H](O)[C@@H](CO)O1 | · | 7.5* | 0.3 | 10544* | 1496 | +
CCN1CCN(c2nc(C)nc3c2sc(=S)n3C)CC1 | -9 | 0.44 | -0.97 | · | · | ·

High-throughput results from PubChem BioAssay.
